The values below come from PubChem BioAssay (Tox21).

Values joined by “and” are separate entries in the source; they are usually repeats but may differ in a detail not shown here. Equal values may be shown once. Inconclusive results are not listed. Where a call stands in place of a potency, no number is given. More than one record can exist for a structure, and the calls need not agree. Active and inactive are the calls of the source. The call rests on the fitted dose curve.
Potency means the concentration at half of the fitted maximal effect.

The nature of this assay: Nuclear factor erythroid 2-related factor 2/antioxidant responsive element (Nrf2/ARE) small molecule agonists: luciferase reporter gene qHTS assay in human keratinocytes (AID 1919969). Further: nearly all actives have a fitted effect of over 35% in size. The note with it: KeratinoSens HaCaT ARE-luciferase, luminescence, 24 h; series mostly up to 92.4 µM. The source says:
National Center for Advancing Translational Sciences [NCATS]
Division of Preclinical Innovation [DPI]
U.S. Environmental Protection Agency [EPA]
National Institutes of Environmental Health Sciences [NIEHS]
National Toxicology Program [NTP]
U.S. Food and Drug Administration [FDA]
Oxidative stress has been implicated in the pathogenesis of a variety of diseases ranging from cancer to neurodegeneration. The antioxidant response element (ARE) signaling pathway plays an important role in the amelioration of oxidative stress. The KeratinoSens (Givaudan, Switzerland) is an in vitro test method which quantifies luciferase induction as a measure of activation of Keap1-Nrf2-antioxidationt/electrophile response element (ARE) dependant pathway in HaCaT human keratinocytes stably transfected with a selectable plasmid. The KeratinoSens assay is a cell-based assay with a reporter cell line to detect potential skin sensitizers by their ability to induce the Nrf2/ARE-response. The activation of the report gene under culture conditions can be detected by ONE-Glo Luciferase Assay System (Promega, Madison, WI). This cell line has been used to screen the Tox21 10K compound library to identify agonists that induce oxidative stress. The cytotoxicity of the Tox21 compound library against the KS-ARE cell line was tested in parallel by measuring the cell viability using CellTiter- Fluor assay system (Promega, Madison, WI) in the same wells.
HaCaT derived cell line KeratinoSens were dispensed at 1,500 cells/5uL/well in 1536-well white wall/solid bottom plates using a Multidrop Combi (ThermoFisher Scientific, Waltham, MA) dispenser. After the assay plates were incubated at 37 C/5% CO2 for 5 h, 23 nL of compounds dissolved in DMSO, positive controls or DMSO only was transferred to the assay plate by a pintool workstation (Kalypsys, San Diego, CA). The plates were incubated at 37 C/5% CO2 for 23 h, followed by addition of 1uL/well of CellTiter-Fluor reagent into the assay plates using a Flying Reagent Dispenser (Aurora Discovery, San Diego, CA) for cell viability readout that measures cytotoxicity. After 1 h incubation at 37 C/5% CO2 the fluorescence intensity was measured using a ViewLux (PerkinElmer, Shelton, CT) plate reader. Then 4uL/well of One-Glo were added using a Flying Reagent Dispenser. After the plates were incubated at room temperature for 30 min, the luminescence intensity in the assay plates was measured using ViewLux plate reader.
Background: A reporter such as luciferase makes a cellular process visible.
For `Nc1cc([N+](=O)[O-])ccc1C(=O)O`, the Potency result is “inactive”.

Turning to `CCCCCCCCCC`, the Potency result is “inactive”.

On to `CCCCCCCCCCCCOC(=O)c1cc(O)c(O)c(O)c1`, for which the Potency entry was “inactive”.

`c1ccc2[nH]ccc2c1`: the Potency is 6.01 µM (active) and inactive.

With `CC(=O)Nc1cccc(O)c1`, the Potency entry was “inactive”.

As for `O=C1O[C@H](CO)[C@@H](O)[C@H](O)[C@H]1O`, the Potency result is “inactive”.

Regarding `CCCCOCCOCCOC(C)=O`, the Potency result was “inactive”.

For the compound `CC(O)COCC(C)O` (stereo not given), the Potency result was “inactive”.

`CN(C)CCOC(=O)COc1ccc(Cl)cc1`: the Potency entry was “inactive”.

On to `CC(CCl)OP(=O)(OC(C)CCl)OC(C)CCl` (stereo not given), for which the Potency entry is “inactive”.

As for `CC(C)OC(=O)COc1ccc(Cl)cc1Cl`, the Potency result is “inactive”.

Consider `Nc1ccccc1[N+](=O)[O-]`, for which the Potency result is “inactive”.

As to `Nc1ccc(O)c(C(=O)O)c1`, the Potency entry was “inactive”.

Turning to `CC(=O)Nc1c(I)c(NC(C)=O)c(I)c(C(=O)O)c1I`, the Potency entry was “inactive”.

In the case of `COc1ccc(C(=O)c2ccccc2)c(O)c1`, the Potency result is “inactive and 54.5 µM (active)”.

As to `Oc1c(Cl)cc(Cl)cc1Sc1cc(Cl)cc(Cl)c1O`, the Potency was 6.13 µM (active) and inactive.

For the compound `CCCCCCCCCCCCc1ccccc1O`, the Potency entry was “inactive”.

Take `CCOC(=O)c1ccc(O)cc1`: the Potency result was “inactive”.

As for `Cc1ccc(S(=O)(=O)N=C=O)cc1`, the Potency result is “inactive”.

Regarding `CCO[Si](CCCN)(OCC)OCC`, the Potency result is “inactive”.

Turning to `Cc1cccc(C(=O)O)c1`, the Potency result is “inactive”.

`NC(N)=O`: the Potency entry was “inactive”.

With `C=C(C)C(=O)O`, the Potency result was “inactive”.

As for `OC[C@@H](O)[C@@H](O[C@@H]1O[C@H](CO)[C@H](O)[C@H](O)[C@H]1O)[C@H](O)[C@@H](O)CO`, the Potency entry was “inactive”.

Regarding `NS(=O)(=O)c1cc2c(cc1Cl)NC=NS2(=O)=O`, the Potency result is “inactive”.

Regarding `Cc1c(N(C)C)c(=O)n(-c2ccccc2)n1C`, the Potency was 69.8 µM (active) and inactive.

Turning to `COCCCN`, the Potency result is “inactive”.

For `COCC(C)O` (stereo not given), the Potency result is “inactive”.

With `O=C(O)CCCCC(=O)O`, the Potency entry is “inactive”.

As for `CC(=O)OCCOC(C)=O`, the Potency entry is “inactive”.

Regarding `C=C(C)CNCC`, the Potency entry is “inactive”.

`c1ccc2cc3c(ccc4ccccc43)cc2c1`: the Potency was 9.72 µM (active) and 9.69 µM (active).

Take `CCCCC(=O)O`: the Potency result is “inactive”.

On to `CC1=C(/C=C/C(C)=C/C=C/C(C)=C/C(=O)O)C(C)(C)CCC1`, for which the Potency is 68.7 µM (active) and 68.5 µM (active) and 23.7 µM (active).

As for `CC(=O)c1ccccc1`, the Potency entry is “inactive”.

Consider `Cc1cc(C)c(C)cc1C`, for which the Potency result is “inactive”.

Consider `Cc1ccc(C(C)C)cc1`, for which the Potency entry was “inactive”.

Take `O=C(O)c1ccc(S(=O)(=O)N(Cl)Cl)cc1`: the Potency entry was “inactive”.

Take `Cc1cc(=O)[nH]c(=S)[nH]1`: the Potency result is “inactive”.

As for `O=c1[nH]cnc2c1ncn2[C@H]1CC[C@@H](CO)O1`, the Potency entry is “inactive”.
